According to PubChem BioAssay (NCATS):
Where “and” joins values, the source holds several entries; their conditions need not be identical. Equal entries are not always repeated. Results filed as inconclusive are left out. A number with no mark means an inactive call. Calls of active or inactive are those of the source. The call rests on the fitted dose curve; in most records, active means well fitted inhibition curve with a large enough effect; inconclusive means small, poorly fitted or top-dose-only effect; inactive means flat fitted curve, though single readings scatter.

How the values were obtained:
[1] = system: HEK293; assay: Cytotoxic Profiling of Annotated Libraries Using Quantitative High-Throughput Screening (AID 1296008); conditions: Five cell lines viability, CellTiter-Glo ATP luminescence, 48-72 h; max response: hits give low values; on max response: on the % scale 0 is the no-effect control and ±100 the full control effect
Outline: (§1)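 Cytotoxicity was measured as CellTiter-Glo ATP luminescence, read after 10 min at room temperature. Compound treatment of the cells lasted 48 or 72 hr at 37 degrees Celsius in a qHTS format.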

[2] = system: HaCat; assay: as above; conditions: Five cell lines viability, CellTiter-Glo ATP luminescence, 48-72 h; max response: hits give low values
Outline: as §1

[3] = system: NIH3T3; assay: as above; conditions: Five cell lines viability, CellTiter-Glo ATP luminescence, 48-72 h; max response: hits give low values
Outline: as §1

[4] = system: KB-3-1; assay: as above; conditions: Five cell lines viability, CellTiter-Glo ATP luminescence, 48-72 h; max response: hits give low values
Outline: as §1

[5] = system: MCC-13; assay: qHTS assay to identify novel small-molecules to repurpose for Merkel cell carcinoma treatment (AID 1296009); conditions: MCC and control cell lines, CellTiter-Glo viability, 72 h; series mostly up to 46 µM
Outline: (§2)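 Cell viability, measured as CellTiter-Glo luminescence, was normalized between DMSO and no-cell wells. The cells had been exposed to 8- or 11-point compound dilutions for 72 hr at 37 degree celsius.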

[6] = system: MCC-26; assay: as above; conditions: MCC and control cell lines, CellTiter-Glo viability, 72 h; series mostly up to 46 µM
Outline: as §2

[7] = system: CRL-7250; assay: Cytotoxic Profiling of Annotated Libraries Using Quantitative High-Throughput Screening (AID 1296008); conditions: Five cell lines viability, CellTiter-Glo ATP luminescence, 48-72 h; max response: hits give low values; on max response: on the % scale 0 is the no-effect control and ±100 the full control effect
Outline: as §1

[8] = system: HEK293T; assay: qHTS assay to identify novel small-molecules to repurpose for Merkel cell carcinoma treatment (AID 1296009); conditions: MCC and control cell lines, CellTiter-Glo viability, 72 h; at 44.8 µM (top of the series) unless noted
Outline: as §2

[9] = system: HACAT; assay: as above; conditions: MCC and control cell lines, CellTiter-Glo viability, 72 h; at 44.8 µM (top of the series) unless noted
Outline: as §2

[10] = system: W2; assay: qHTS profiling for inhibitors of Plasmodium falciparum proliferation (AID 504749); conditions: P. falciparum in erythrocytes, SYBR Green DNA, 72 h; series mostly up to 28.7 µM
Outline: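 SYBR Green fluorescence of parasite DNA, read after lysis and overnight dark incubation, measured growth over 72 h in erythrocyte culture at 0.3% parasitemia and 2.5% hematocrit. Data normalised to DMSO and 0.29 uM artemisinin, with plate-drift correction.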
Further: nearly all actives have a fitted effect of over 60% in size.
Potency means the concentration at half of the fitted maximal effect.

Nc1ccn([C@@H]2O[C@H](CO)[C@@H](O)[C@H]2O)c(=O)n1
max response [1]: -76.5%
Potency [2]: 29.6 µM (active)
Potency [3]: 0.526 µM (active)

CN1CCN(c2cccc(Nc3nc4c(-c5ccc(S(C)(=O)=O)cc5)cccn4n3)c2)CC1
Potency [1]: 9.2 µM (active)
Potency [2]: 14.8 µM (active) and 5.17 µM (active)
outcome [4]: inactive
max response [3]: -10.8% and -33.2%
Potency [5]: inactive
Potency [6]: inactive

CN(C)N=Nc1nc[nH]c1C(N)=O
Potency [1]: 3.72 µM (active)
Potency [2]: 18.7 µM (active)
Potency [4]: 4.69 µM (active)
max response [3]: -2.97%
Potency [5]: inactive
Potency [6]: inactive

CN1N=C(N)c2cn([C@@H]3O[C@H](COP(=O)(O)O)[C@@H](O)[C@@H]3O)c3ncnc1c23
Potency [7]: 1.32 µM (active)
Potency [4]: 3.72 µM (active)
Potency [3]: 0.418 µM (active)
Potency [6]: inactive

C[C@@H](O[C@H]1OCCN(Cc2n[nH]c(=O)[nH]2)[C@@H]1c1ccc(F)cc1)c1cc(C(F)(F)F)cc(C(F)(F)F)c1
Potency [1]: 20.9 µM (active)
max response [2]: -38.5%
Potency [4]: 26.4 µM (active)
max response [3]: -21.1%
Potency [5]: inactive
Potency [6]: inactive

Cc1ccc(NC(=O)Nc2cc(C(F)(F)F)ccc2F)cc1Nc1ccc2c(c1)NC(=O)C2=Cc1ccc[nH]1
Potency [1]: 11.8 µM (active)
Potency [4]: 9.35 µM (active)
Potency [3]: 16.6 µM (active)

OCCn1cc(-c2ccc3c(c2)CCC3=NO)c(-c2ccncc2)n1
max response [1]: 2.25%
max response [2]: 1.64%
max response [4]: -5.13%
max response [3]: -8.29%
Potency [5]: inactive
Potency [6]: inactive

O=C(Nc1ncc(SCCN2CCCC2)s1)[C@]1(c2ccc(S(=O)(=O)C3CC3)cc2)C[C@@H]1C1CCCCC1
Potency [1]: 16.6 µM (active)
Potency [3]: 23.5 µM (active)
Potency [5]: inactive
Potency [6]: inactive

CCN(CCO)CCCOc1ccc2c(Nc3cc(CC(=O)Nc4cccc(F)c4)[nH]n3)ncnc2c1
max response [7]: -19.9%
max response [4]: -29.8%
max response [3]: -28.4%
Potency [5]: inactive
Potency [6]: inactive

Cc1cccc(-c2[nH]c(C(C)(C)C)nc2-c2ccc3c(c2)OCO3)n1
Potency [1]: 4.18 µM (active)
max response [2]: -21.5%
Potency [3]: 7.43 µM (active)

O=S(=O)(NCCNCC=Cc1ccc(Br)cc1)c1cccc2cnccc12
Potency [1]: 7.43 µM (active)
max response [2]: -0.249%
max response [3]: -13.9%
Potency [6]: inactive

C[C@H]1[C@H](O)O[C@@H]2O[C@@]3(C)CC[C@@H]4[C@H](C)CC[C@@H]1[C@@]24OO3
Potency [1]: 3.32 µM (active)
max response [2]: -7.84%
Potency [4]: 20.9 µM (active)
Potency [6]: inactive

NC(=O)c1noc([C@H](CCCC2CCCCC2)CC(=O)NO)n1
Potency [1]: 11.8 µM (active)
max response [4]: -19.6% and 9.75%
Potency [3]: 18.7 µM (active) and 16.4 µM (active)
Potency [6]: inactive

CCc1cc(-c2n[nH]c(C)c2-c2ccc3c(c2)OCCO3)c(O)cc1O
Potency [1]: 11.8 µM (active)
Potency [2]: 7.43 µM (active)
Potency [3]: 8.33 µM (active)

Oc1cc(O)cc(C=Cc2ccc(O)c(O)c2)c1
outcome [1]: inactive
max response [2]: -2.98%
max response [4]: -8.49%
max response [3]: 3.17%
outcome [8]: inactive
Potency [5]: inactive
Potency [6]: inactive

CC(C)(O)CC(=O)NCCn1ccc2ncnc(Nc3ccc(Oc4cccc(C(F)(F)F)c4)c(Cl)c3)c21
Potency [1]: 16.6 µM (active)
Potency [2]: 372 nM (active) and 3.66 µM (active)
Potency [5]: inactive
Potency [6]: inactive

CC1=C[C@@H]2[C@@H]([C@@H](O)C[C@@]3(C)[C@H]2C[C@@H](C)[C@]3(O)C(=O)CO)[C@@]2(C)Cc3cnn(-c4ccccc4)c3C=C12
Potency [1]: 10.3 µM (active)
Potency [2]: 20.6 µM (active)
Potency [3]: 14.6 µM (active)
Potency [5]: inactive
Potency [6]: inactive

CCCC1OC2C[C@@H]3[C@H]4CCC5=CC(=O)C=C[C@]5(C)[C@H]4C(O)C[C@]3(C)[C@]2(C(=O)CO)O1 (some centres not stated)
max response [7]: -14.4%
max response [4]: -2.26%
max response [3]: -21.2%
Potency [5]: inactive
Potency [6]: inactive

Cc1ccc2c(c1)C(=O)[C@]1(O)CCN(c3ccccc3)C1=N2
max response [1]: -19.6%
Potency [5]: inactive
Potency [6]: inactive

COc1cc2nccc(Oc3ccc(NC(=O)Nc4ccc(F)cc4F)c(F)c3)c2cc1OC
max response [7]: -18.7%
Potency [5]: inactive
Potency [6]: inactive

CC(O)=C(C#N)C(=O)Nc1ccc(C(F)(F)F)cc1
max response [7]: -8.07%
max response [2]: -27.6%
Potency [5]: inactive
Potency [6]: inactive

CN[C@@H]1CN(c2ccc3c(=O)c(C(=O)O)cn(-c4nccs4)c3n2)C[C@@H]1OC
Potency [1]: 1.29 µM (active)
Potency [2]: 6.45 µM (active)
Potency [3]: 0.512 µM (active)
Potency [6]: inactive

COc1cc2nc(-c3cc(F)ccc3O)nc(N[C@@H]3CNC[C@@H]3C(C)(C)O)c2cc1OC
Potency [1]: 14.8 µM (active)
Potency [2]: 26.4 µM (active)
Potency [4]: 16.6 µM (active)
Potency [5]: 20.9 µM (active)

O=C(c1ccc(C=Cc2n[nH]c3ccccc23)cc1)N1CCNCC1
max response [7]: -12.3%
Potency [4]: 9.35 µM (active)
Potency [3]: 2.35 µM (active)
Potency [5]: inactive

NC1(C(=O)N[C@@H](CCO)c2ccc(Cl)cc2)CCN(c2ncnc3[nH]ccc23)CC1
Potency [1]: 469 nM (active) and 517 nM (active)
max response [2]: -16.7%
max response [4]: -18% and -7.12%
max response [3]: -1.34%
outcome [3]: inactive
Potency [5]: inactive
Potency [6]: inactive

O=C(O)c1ccc(O)c2ncc(N3CCOCC3)cc12
max response [1]: 4.93%
outcome [2]: inactive
max response [4]: 3.25%
outcome [9]: inactive
Potency [5]: inactive

CC(C)C[C@H](NC(=O)c1cc2ccccc2s1)C(=O)N1CCN(C(=O)[C@H](CO)NS(=O)(=O)c2ccc(Cl)cc2Cl)CC1
Potency [1]: 18.7 µM (active)
max response [2]: -15.5%
max response [3]: -5.73%
Potency [5]: inactive
Potency [6]: inactive

CNc1nc(-c2ccc3c(N)n[nH]c3c2)cc(N2C[C@@H](C(=O)NC3CCCCC3)CC[C@@H]2C)n1
Potency [1]: 7.43 µM (active)
max response [2]: -5.08%
Potency [5]: inactive
Potency [6]: inactive

Cn1c(=O)c(Oc2ccc(F)cc2F)cc2cnc(NC3CCOCC3)nc21
max response [7]: -20.5%
max response [4]: -6.47%
max response [3]: -13.2%
Potency [5]: inactive
Potency [6]: inactive

NS(=O)(=O)c1ccc(Nc2nc(OCC3CCCCC3)c3[nH]cnc3n2)cc1
Potency [1]: 18.4 µM (active)
max response [2]: -17.9%
Potency [4]: 14.8 µM (active)
Potency [5]: inactive
Potency [6]: inactive

Cc1nn(Cc2ccccc2Cl)c(C)c1CN(C)CC(O)COc1ccc(Cl)cc1 (configuration not stated)
Potency [1]: 18.7 µM (active)
Potency [5]: inactive
Potency [6]: inactive

CC(C)(C)c1nc(-c2cccc(NS(=O)(=O)c3c(F)cccc3F)c2F)c(-c2ccnc(N)n2)s1
max response [1]: -10.3%
max response [2]: -2.38%
max response [4]: -15.7% and -13.9%
max response [3]: -11.1% and -2.7%
Potency [5]: inactive
Potency [6]: inactive

Clc1ccc(COC(Cn2ccnc2)c2ccc(Cl)cc2Cl)c(Cl)c1 (configuration not stated)
Potency [10]: 2.28 µM (active)

Fc1ccc(C(c2ccc(F)cc2)N2CCN(CC=Cc3ccccc3)CC2)cc1
Potency [10]: 8.49 µM (active)

C[C@@H]1[C@H](C)CC[C@]2(C(=O)O)CC[C@]3(C)C(=CC[C@@H]4[C@@]5(C)CC[C@H](O)C(C)(C)[C@H]5CC[C@]43C)[C@@H]12
outcome [8]: inactive [at 92 µM]
